# The whole screen tested about 16,000 compounds, of which about 5,100 (32%) were called active. Inconclusive results (about 25%) are left out. The list shows a part of the results. Values without a mark were called inactive. Calls come from the whole dose curve; as a rule, active = well fitted curve in the direction sought with a large enough effect; inconclusive = small, poorly fitted or top-dose-only effect, or effect the other way; inactive = no such curve, though single readings can be large or run the other way.
# Molecular target: Cytochrome P450 3A4 (Homo sapiens) (UniProt P08684)
# Assay: Cytochrome panel assay with activity outcomes
# Settings: recombinant CYP, pro-luciferin dealkylation, luminescence, p450-cyp3a4; series mostly up to 57.1 µM; activity, negative = inhibition: at the top concentration
# % is set by controls: 0 for no effect and ±100 for the full control effect.
# Sequence of Cytochrome P450 3A4 (Homo sapiens) (P08684 whole entry, looked up): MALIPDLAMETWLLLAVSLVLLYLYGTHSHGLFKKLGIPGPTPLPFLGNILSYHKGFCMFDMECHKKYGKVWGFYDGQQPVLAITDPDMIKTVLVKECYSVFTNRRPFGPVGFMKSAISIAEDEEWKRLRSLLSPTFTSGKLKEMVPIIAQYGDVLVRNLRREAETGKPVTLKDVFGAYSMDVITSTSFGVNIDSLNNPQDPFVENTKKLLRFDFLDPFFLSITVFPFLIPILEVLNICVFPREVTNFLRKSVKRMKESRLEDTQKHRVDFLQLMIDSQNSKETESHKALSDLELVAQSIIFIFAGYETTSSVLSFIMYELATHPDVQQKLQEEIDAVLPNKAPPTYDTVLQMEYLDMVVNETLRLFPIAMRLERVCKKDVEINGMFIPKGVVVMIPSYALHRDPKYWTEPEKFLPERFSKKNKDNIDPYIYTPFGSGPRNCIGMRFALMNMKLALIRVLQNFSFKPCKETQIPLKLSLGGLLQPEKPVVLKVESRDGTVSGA
SMILES,"activity, negative = inhibition",AC50
Cc1ccc(C(=O)C(OC(=O)CNS(=O)(=O)c2ccccc2)c2ccccc2)cc1 (stereo not given),–,14.1 µM (active)
O=C(/C=C\c1ccc2c(c1)OCO2)c1ccc(F)cc1,–,3.16 µM (active)
N#C/C(=C\c1ccc(O)c(O)c1)C(=O)Nc1ccccc1,–,15.8 µM (active)
COc1ccc(C(=O)Nc2cc(C(C)=O)c(/C=C/N(C)C)oc2=O)cc1,-28.9%,–
C[C@](N)(COP(=O)(O)O)C(=O)O,-21.4%,–
CN(Cc1ccco1)C(=O)C1CCC(=O)N1Cc1ccc(F)cc1 (stereo not given),-13.7%,–
CCOc1cc(C2CC(=O)c3c(ccc4ccccc34)N2)ccc1O (stereo not given),–,10 µM (active)
O=C(C1CCN(S(=O)(=O)c2cccc3cccnc23)CC1)N1CCN(c2ccccn2)CC1,–,3.55 µM (active)
COc1cc(C2SCCCCCCCCCCSC(c3ccc(O)c(OC)c3)SCCCCCCCCCCS2)ccc1O (stereo not given),12.5% [at 11.4 µM],–
Fc1ccc(-c2ccnc3nc(N4CCOCC4)nn23)cc1,-27.2%,–
COc1ccc(S(=O)(=O)N2CCN(CC(=O)Nc3cccc(F)c3)CC2)cc1,–,7.94 µM (active)
Cc1ccc(C(=O)CN(C(=O)c2ccc(Cl)cc2)N2C(=O)c3ccccc3C2=O)cc1,–,10 µM (active)
COc1ccc(OC)c(C2C(C(=O)Nc3nc4ccccc4s3)=C(C)NC3=C2C(=O)CCC3)c1 (stereo not given),–,2.24 µM (active)
CSc1nc(N)c2ncn([C@@H]3O[C@@H](COP(=O)(O)OP(=O)(O)O)[C@@H](O)[C@H]3O)c2n1,-2.32%,–
COC(=O)COc1ccc2c(-c3cccc([N+](=O)[O-])c3)cc(=O)oc2c1,-28.1%,–
CCc1ccc(N2CC(C(=O)NC3=NCCS3)CC2=O)cc1 (stereo not given),3.42% [at 2.29 µM],–
COc1ccc(OC)c2[nH]c(=O)c(CCNC(=O)c3ccc(S(=O)(=O)N(C)C)cc3)cc12,-9.76%,–
COc1ccc2oc(=O)c(NC(=O)C3CCCCC3)cc2c1,-7.77%,–
Cc1nc(SCC(=O)NCCc2ccc(Cl)cc2)nc(C)c1C,–,2 µM (active)
CC(C)On1c(SC(C)C)nc2ccccc2c1=O,22.8% [at 11.4 µM],–
C[N+](C)(N)Cc1csc(-c2ccc(Cl)cc2)n1,-0.841% [at 11.4 µM],–
C#CCCCO/N=C1/C[C@@H](O)[C@@H](O)[C@@H]2[C@@H]3C(=O)N(Cc4ccccc4)C(=O)[C@H]3CC[C@H]12,–,3.98 µM (active)
O=C(CCC1CCCCC1)Nc1c2c(nn1-c1ccc(F)cc1)CS(=O)(=O)C2,–,5.62 µM (active)
CN(C)Cc1cc(O)c(O)c(CN(C)C)c1,-13.7% [at 11.4 µM],–

SMILES,"activity, negative = inhibition",AC50
Cc1ccc(S(=O)(=O)Nc2nc3ccccc3nc2N2CCc3ccccc3C2)cc1,–,2.82 µM (active)
O=C1C2C3C=CC(C3)C2C(=O)N1/N=C/c1cn(Cc2ccccc2)c2ccccc12 (stereo not given),-22.4% [at 11.4 µM],–
COc1ccc(C2C(C#N)=C(N)OC3=C2C(=O)CC(C)(C)C3)c([N+](=O)[O-])c1OC (stereo not given),–,5.01 µM (active)
CC1Cc2ccccc2N1C(=O)CCN1C(=O)C2C3C=CC(C3)C2C1=O (stereo not given),–,1.41 µM (active)
COC(=O)c1c(NC(=O)CC2Nc3ccccc3NC2=O)sc(C)c1C (stereo not given),–,3.55 µM (active)
Oc1c(Cl)cc(CN(Cc2cc(Cl)c(O)c(Cl)c2)C2CCCCC2)cc1Cl,-4.66% [at 11.4 µM],–
CCOc1nc(N=C(N)N)nc2c(C)cccc12,-12.8%,–
C#CCSc1nnc(-c2sc(-c3ccccc3)nc2C)n1C,–,1 µM (active)
Cc1cc(OC(=O)c2ccccc2Br)cc(=O)n1C,-13.2% [at 11.4 µM],–
O=C(c1ccncc1)N1CCC2(CCCN(Cc3ccccc3)C2)CC1,–,10 µM (active)
O=C(O)C[C@H](Cc1ccccc1Cl)C(=O)O,-7.24% [at 11.4 µM],–
COc1ccc(-c2nsc3c(N4CCCCC4)ncnc23)cc1,8.86%,–
O=C(O)c1ccc(OCc2ccccc2)c(Cl)c1,-32.8% [at 11.4 µM],–
O=C(NC(=S)Nc1cccc(Cl)c1N1CCCC1)c1ccc(-c2cccc([N+](=O)[O-])c2)o1,–,4.47 µM (active)
CC(C)NC(=O)N1CCCC2(CCN(S(=O)(=O)c3ccccc3)CC2)C1,–,7.94 µM (active)
COc1ccc(-c2nc3cnc(N4CCOCC4)nc3n(C[C@H]3CCCO3)c2=O)cc1,-3.59%,–
CC(C)CO/N=C1/C[C@@H](O)[C@@H](O)[C@@H]2[C@H]3C(=O)N(c4ccc(F)cc4F)C(=O)[C@@H]3CC[C@@H]12,0.624% [at 11.4 µM],–
CC(C)(C)NS(=O)(=O)c1ccc(NC(=O)c2cc(-c3ccccc3)nc3ccccc23)cc1,-25.5%,–
CCNc1ncc2nc(CCc3ccccc3)c(=O)n(-c3ccc(OC)cc3)c2n1,–,6.31 µM (active)
Cc1cccc(CNc2ccnc(-c3ccccc3Cl)n2)c1,–,3.98 µM (active)
O=C(O)C1CCCCC1C(=O)Nc1cc(Cl)ccc1Cl (stereo not given),16%,–
COc1cccc(Nc2ncc3ncc(=O)n(CCC#N)c3n2)c1,–,15.8 µM (active)
CC(=O)NCCNc1cc(-c2ccccc2C(F)(F)F)ncn1,-6.72%,–
Cn1c(=O)c2nc(-c3ccccc3)oc2c2ccccc21,–,12.6 µM (active)

SMILES,"activity, negative = inhibition",AC50
COc1cccc(-c2nccc(NCc3cnc(C)cn3)n2)c1,–,6.31 µM (active)
CSc1ncnc2c1ncn2[C@@H]1O[C@@H](CO)[C@H](O)O[C@@H]1O,-26.2% [at 11.4 µM],–
COc1ccc(C(O)c2nccn2Cc2ccccc2)cc1 (stereo not given),-29.5% [at 11.4 µM],–
CC(C)(C)c1ccc(C(=O)Nc2ccc(NC(=O)c3ccco3)cc2)cc1,11.7% [at 2.29 µM],–
O=C(O)CNC(=O)[C@@H](CS)Cc1ccccc1,0.949%,–
COCC(=O)N1CCC2(CCCN(Cc3ccccc3)C2)CC1,-23.3%,–
COc1ccc2nc(/N=C\N(C)C)sc2c1,-29.5%,–
c1ccc2sc(N3CCN(Cc4ccc5c(c4)OCO5)CC3)nc2c1,–,0.631 µM (active)
Cc1[nH]n2c(=O)c(C#N)c(-c3ccccc3)nc2c1-c1ccccc1,-9.5%,–
COc1ccc(C2C3=C(CC(C)(C)CC3=O)Oc3ncn(CC(C)C)c(=N)c32)cc1 (stereo not given),–,12.6 µM (active)
CCC/C=C(\CCC)C(NS(=O)(=O)c1ccc(Cl)cc1)c1ccccc1 (stereo not given),–,7.94 µM (active)
N[C@@H](Cc1[nH]nc2ccccc12)C(=O)O,-7.68% [at 11.4 µM],–
CCCCN1C(=O)C(NC(=O)CC(C)C)(C(F)(F)F)C2=C1CC(C)(C)CC2=O (stereo not given),-16% [at 2.29 µM],–
O=C(Oc1cccc(Br)c1)c1cccnc1,-29.3%,–
Cn1c(=S)c2[nH]c(SCCN3C(=O)c4ccccc4C3=O)nc2n(C)c1=O,-20.9% [at 11.4 µM],–
C[C@H]1C[C@H]2[C@H]3CCC4=CC(=O)C=C[C@@]4(C)[C@]3(F)[C@H](O)C[C@]2(C)[C@@]1(O)C(=O)COP(=O)(O)O,7.91% [at 11.4 µM],–
N#C/C(=C\c1ccc(O)c(O)c1)C(=O)NCCc1ccccc1,–,3.98 µM (active)
COC(=O)c1sccc1NC(=O)CN(C)NS(=O)(=O)c1ccc(F)cc1,–,inactive
Cc1nn(C(=O)c2ccco2)c(C)c1Sc1ccc(Br)cc1,-4.98%,–
Cc1ccc(C(=O)Nc2ccc3nccnc3c2)cc1,–,14.1 µM (active)
COc1cc(CNCc2ccccn2)ccc1OCc1ccc(Cl)cc1Cl,–,0.501 µM (active)
CCCCCCCCC(=O)NCc1cc(OC)c(O)cc1I,–,3.16 µM (active)
O=C(O)[C@H]1CN[C@H](C(=O)O)C1,0.628%,–
Nc1nc2c(c(=O)[nH]1)CN(CCCN1CCOCC1)CN2,-5.39% [at 11.4 µM],–

SMILES,"activity, negative = inhibition",AC50
CC(=O)Nc1ccc(S(=O)(=O)N2CCN(c3nc(NC4CCCC4)c4ccccc4n3)CC2)cc1,–,3.16 µM (active)
O=C(N/N=C/c1ccc2c(c1)OCO2)/C(=C/c1ccc2c(c1)OCO2)NC(=O)c1ccccc1,–,1.12 µM (active)
Cc1cc2c(nc1C)CCCN2C[C@@H](O)CN1CCN(C)CC1,0.272% [at 11.4 µM],–
C(=C1/CCCC2=C1Nc1ncnn1C2c1ccccc1)/c1ccccc1 (stereo not given),30.7%,–
Cc1[nH]c2ccccc2c1/C=C/c1cc[n+](C)cc1,-9.6%,–
Cc1c(Cl)c([N+](=O)[O-])nn1CC(=O)Nc1c(C)n(C)n(-c2ccccc2)c1=O,-28.3%,–
CC(C)C[C@H](NC(=O)[C@@H](O)[C@H](N)Cc1ccccc1)C(=O)O,-14.6%,–
N#Cc1c(-c2ccc(Cl)cc2)nc2n(c1=O)CCCS2,-15.8%,–
CN(C)Cc1c[nH]c2nc[nH]c(=O)c12,-2.68% [at 11.4 µM],–
CN(C)c1ccc(-c2ccc3ncnc(NC4CC4)c3c2)cc1,–,3.16 µM (active)
O=C(NCCOC(=O)c1ccc(C(=O)OCCNC(=O)c2cccnc2)s1)c1cccnc1,–,2.51 µM (active)
c1cncc(-c2cc(NCc3cccs3)ncn2)c1,–,2.51 µM (active)
NC(=O)CSc1nc2sc(-c3ccccc3)cc2c(=O)n1N,-22% [at 2.29 µM],–
CCCCCCCCC[n+]1cccc2c3ccccc3ccc21,6.4%,–
O=C1c2ccccc2N[C@H](c2cc(Cl)cc(Cl)c2O)N1CCc1ccccn1,–,0.794 µM (active)
COc1cc(C2C(C#N)=C(N)N(c3sc4c(c3C#N)CCCC4)C3=C2C(=O)CC(C)(C)C3)cc(OC)c1OC (stereo not given),–,0.501 µM (active)
Cc1cccc(CNc2ncncc2-c2ccc(C(=O)N(C)C)cc2)c1,–,0.631 µM (active)
CCOC(=O)C1CCCN(C(=O)c2cc3nc(-c4ccc5c(c4)OCO5)cc(C(F)(F)F)n3n2)C1 (stereo not given),–,3.98 µM (active)
CCN1C(=O)C(O)(C2COC(C)(C)CC2=O)c2ccccc21 (stereo not given),-1.6%,–
O=C(N/N=C/c1ccco1)c1ccccn1,-1.69%,–
CC(C)OCCCn1c(=S)[nH]c2ncccc2c1=O,-15.3%,–
Cc1ccccc1-c1cncnc1N(C)Cc1ccco1,–,1.58 µM (active)
Cc1c(C)c2c(c(C)c1O)CC[C@@](C)(CCC[C@@H](C)CCC[C@@H](C)CCCC(C)C)O2,11.9% [at 25.6 µM],–
